Sampled rows, rich in hits. Any-hit rate of the full collection: about 6.6%.
KB-3-1 cytotox: KB-3-1 parental cell cytotoxicity. Potency, µM (doses to about 46.1 µM), actives largely listed as cytotoxic. 400,000 compounds, 1.4% hits. AID 1347075. KB-3-1 viability, CellTiter-Glo ATP luminescence, 72 h; further: on the % scale 0 is the no-effect control and ±100 the full control effect; nearly all actives have a fitted effect of over 60% in size
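Cells are dispensed, compounds pinned in, plates held at 37 °C for 72 h, then CellTiter-Glo is added and luminescence read after 10 minutes. Cell line: parental KB-3-1 in phenol-red-free DMEM, 10% FBS.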
HT1080-NT tox: kills 2HG-producing HT-1080-NT fibrosarcoma cells; HT-1080-NT fibrosarcoma viability, CellTiter-Glo ATP luminescence, 48 h; Potency, µM (top dose mostly 46.1 µM), inactives show at the top dose activity, negative = less viability, usual class: cytotoxic; 360,000 compounds, 1.6% hits; AID 686970;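 further: NT is the 2HG producing partner of a matched IDH1 knockdown line; 0% = DMSO-treated cells and -100% = media-only wells without cells; nearly all actives have a fitted effect of over 55% in size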
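HT-1080-NT fibrosarcoma cells (2HG-overproducing), 750 cells/well in RPMI with 5% FBS, dosed after 2 h and incubated 48 h at 37C. CellTiter-Glo luminescence normalized to DMSO and no-cell wells; concentration-response curves fitted and classed.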
TGFb SMAD3 inh: blocks TGF-b signaling | HepG2 CAGA-GFP TGF-b/SMAD3 reporter, GFP fluorescence, 18 h; TGF-beta stimulated, 500 pg/mL final | Potency, µM (titrated, usually from 46.1 µM), without a hit: at the top dose activity, negative = inhibition, actives largely listed as inhibitors | 410,000 compounds, 1.2% hits | AID 588855; further: on the % scale 0 is the no-effect control and ±100 the full control effect; nearly all actives have a fitted effect of over 65% in size
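Read-out: total well GFP (ex488/em500-530) summed from mean per-cell fluorescence. Cells: HEPG2 CAGA-GFP, 1% FBS DMEM, 18 h at 37 degrees C with 500 pg/mL final TGF-beta. Unstimulated wells served as the full-inhibition control; stimulated DMSO wells = 0%.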
HT1080 IDH1KD tx: HT-1080 IDH1 knockdown cell toxicity (counter line); 360,000 compounds, 2% hits; HT-1080 IDH1 knockdown viability, ATP luminescence, 48 h; Potency, µM (highest dose often 46.1 µM), inactives show top-dose activity, negative = toxicity, actives largely listed as cytotoxic;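 further: 0% = DMSO wells and -100% = cell-free medium wells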
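After a 2 h attachment period, IDH1KD HT-1080 cells took pin-transferred compound for 48 h at 37 °C; ATP-based luminescence after 10 min room-temperature reagent incubation reported viability.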
HepG2 viability: counter-screen for TGF-b inhibitors: cytotoxicity in HepG2 cells; HepG2 CAGA-GFP viability, ATP luminescence, 18 h; Potency, µM (highest dose often 46.1 µM), inactives show at the highest dose activity change, negative = cytotoxicity, usual class: cytotoxic; 410,000 compounds, 0.76% hits
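HepG2 CAGA-GFP cells (1000/well, DMEM with 1% FBS) received compound, then TGF-beta at 500 pg/mL final, and were incubated 18 hours at 37 degrees C. Viability was read by CellTiter-Glo luminescence. Media-only wells were set as complete cell-killing and DMSO as no toxicity.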
KB-V1 MDR tox: KB-V1 MDR subline cytotoxicity | KB-V1 MDR cells viability, CellTiter-Glo, 72 h | Potency, µM (titrated, usually from 46.1 µM), hits mostly cytotoxic | 400,000 compounds, 3.4% hits | AID 1347076; further: on the % scale 0 is the no-effect control and ±100 the full control effect; nearly all actives have a fitted effect of over 60% in size
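qHTS viability screen in drug-selected KB-V1 MDR cells: 72 h compound treatment at 37 degrees C, ATP luminescence end point.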
An asterisk follows results filed as active; i = inactive; ? = inconclusive; · = no result given. The call rests on the fitted dose curve; in most records, active means well fitted curve in the direction sought with a large enough effect; inconclusive means small, poorly fitted or top-dose-only effect, or another doubt; inactive means no such curve, though single readings can be large; an effect the other way counts as inactive or inconclusive. Potency means the concentration at half of the fitted maximal effect.

SMILES | KB-3-1 cytotox | HT1080-NT tox | TGFb SMAD3 inh | HT1080 IDH1KD tx | HepG2 viability | KB-V1 MDR tox
Cc1cccc(Cc2c(C)nc3c(-c4ccccc4)c(C)[nH]n3c2=O)c1 | 10.3µM* | · | 2.51µM* | · | -31.2% | i
Cc1ccc(-c2csc(NC(=O)CSc3nnc4c(n3)[nH]c3ccccc34)n2)cc1 | ? | 18.4µM* | -11.4% | 20.6µM* | 16.8% | ?
Cc1nc(SCC(=O)N2CCN(c3ccccc3)CC2)n[nH]1 | i | 9.2% | 17.3% | 3.8% | 10.2% | i
Cc1cc(NC(=O)CSc2nc3c(sc4ccccc43)c(=O)n2CCc2ccccc2)n[nH]1 | i | 3.0% | -14.4% | -4.4% | 8.9% | i
COc1ccccc1N1CCN(/N=C/c2cc(OC)c(OC)c(OC)c2)CC1 | i | 1.2% | -10.7% | -2.6% | -5.6% | 14.6µM*
CN1CCN(Cc2nc3ccccc3c(=O)n2Cc2nc(-c3cccc([N+](=O)[O-])c3)cs2)CC1 | i | 14.6µM* | ? | 23.1µM* | -23.7% | i
COc1ccc(C(=O)Oc2c(Sc3ccc(Cl)cc3)c(C)nn2C(C)(C)C)cc1OC | i | · | -28.1% | · | -15.0% | i
Cc1nc2c(c(C)c1CCC(=O)Nc1ccc(F)cc1)c(=O)n(C)c(=O)n2C | i | · | -10.4% | · | 1.3% | i
Cc1ccnc(NC(=S)N2CCN(c3ccc(Cl)cc3)CC2)c1 | i | · | · | · | · | i
CCN(CC)S(=O)(=O)c1cccc(NC(=O)C2SC(=Nc3ccc(C)cc3C)C(C(=O)NCC3CCCO3)=C2N)c1 (stereo not given) | ? | -0.6% | ? | -19.7% | -3.9% | 20.6µM*
CCOc1ccc(NC(=O)CSc2nccn2C2CCCC2)cc1 | · | · | 0.3% | · | -3.8% | ·
Cc1cc(-c2ccc(C)c(S(=O)(=O)Nc3ccccc3C(F)(F)F)c2)on1 | · | · | -8.7% | · | -12.6% | ·
CC1CCCN(C(=O)c2ccc3c(c2NCCO)C(=O)c2ccccc2C3=O)C1 (stereo not given) | i | -3.7% | ? | -10.8% | -0.2% | 4.61µM*
O=c1c(O)c(-c2ccccc2)oc2ccccc12 | i | -3.2% | ? | -1.9% | -22.4% | i
Cc1nc(N/N=C/c2ccc(O)cc2O)cc(N2CCOCC2)n1 | ? | ? | 38.2% | 4.11µM* | -38.8% | ?
C=CCn1c(COc2ccc(F)cc2)nnc1SCC(=O)c1c[nH]c2c(CC)cccc12 | i | 1.8% | -26.6% | 6.1% | -17.3% | 13µM*
C#Cc1ccccc1OCCCN1CCC(C(O)(c2ccccc2)c2ccccc2)CC1 | ? | 16.4µM* | · | 16.4µM* | · | ?
Cc1ccc(-c2nc3c4ccccc4n(CC(=O)N4CCN(c5ccccc5F)CC4)c(=O)n3n2)cc1 | i | · | -0.2% | · | 1.1% | i
CCC(CC)=NNc1cccc([N+](=O)[O-])c1 | i | -22.6% | -4.2% | ? | -1.3% | i
O=C(NCC(c1ccccc1)c1ccccc1)c1nn(-c2ccccc2F)nc1CO | · | · | ? | · | -10.6% | ·
Cc1cccc(COCC(Cc2ccccc2)N2CCN(C(=O)c3ccc(Cl)c(Cl)c3)CCC2=O)c1 (stereo not given) | ? | -26.7% | ? | ? | -13.0% | ?
O=C(CSc1ccccc1C(=O)O)NC1CCCCCC1 | i | 5.6% | 11.7% | 4.7% | 6.7% | i
CCCNC(=O)c1ccc2c(c1)sc1nc(-c3ccc(C)cc3)cn12 | i | · | -16.2% | · | 0.7% | i
O=C(Nc1ccc(F)c(Cl)c1)c1cc(C2CCCCN2C(=O)c2cccs2)on1 (stereo not given) | 23.1µM* | -21.1% | ? | -9.0% | -15.3% | i
COC(=O)C(CC(=O)c1ccc(Br)cc1)n1nc(C)cc1C (stereo not given) | i | -25.9% | ? | 6.0% | -58.8% | i
SMILES | KB-3-1 cytotox | HT1080-NT tox | TGFb SMAD3 inh | HT1080 IDH1KD tx | HepG2 viability | KB-V1 MDR tox
O=C(Nc1ccccc1Cl)c1cc(C2CCCCN2C(=O)c2cccs2)on1 (stereo not given) | i | -0.5% | -5.2% | -27.3% | -43.2% | i
CCCCCC(=O)N1C[C@@H](n2cc(-c3ccc(F)cc3)nn2)[C@H](O)C[C@@H]1c1ccc(C)cc1 | i | -22.9% | ? | ? | -29.2% | ?
Cc1ccc(N(CC(=O)Nc2cc(C)ccc2C)S(=O)(=O)c2c(C)noc2C)cc1 | i | · | ? | · | -29.8% | i
COc1cc2ccc(C(C)=NNC(N)=S)cc2cc1OC | i | -4.6% | ? | -1.4% | -55.2% | ?
Cc1ccc(S(=O)(=O)N2CCCCC2CCNC(=O)C(=O)NCC2CCCO2)cc1 (stereo not given) | i | -1.3% | 1.9% | -0.8% | 3.9% | 5.8µM*
COc1ccc(NC(=O)CN(C)C(=O)/C=C/c2ccc(S(=O)(=O)N3CCCCCC3)cc2)cc1 | ? | -6.4% | -28.2% | ? | -43.5% | 20.6µM*
C/C(=N\NC(=S)Nc1ccc(F)cc1)c1ccc2c(c1)OCCO2 | ? | ? | -29.5% | ? | -74.9% | 11.6µM*
CCCCN(C(=O)c1cccc(-n2cnnn2)c1)c1c(N)n(CCCC)c(=O)[nH]c1=O | i | 4.7% | 11.9% | 4.2% | -2.7% | i
CCOc1ccc(OCC)c(NC(=O)Cn2nc(CC)n3c(cc4sccc43)c2=O)c1 | i | · | ? | · | -0.2% | i
CC(C)CCNC(=S)Nc1ccc(Br)cc1 | ? | 16.9% | ? | -7.0% | -37.5% | 18.4µM*
COc1ccc(Oc2ccc3c(C(F)(F)F)cc(C(F)(F)F)nc3n2)cc1 | i | -20.4% | -5.6% | 3.1% | -5.8% | 16.4µM*
COc1ccc(NC(=O)Nc2ccccc2OCc2cc(=O)n3ccccc3n2)c(OC)c1 | · | · | -3.4% | · | -16.4% | ·
COc1cc(C2=NOC(C(=O)NCc3cccnc3)C2)cc(OC)c1OC (stereo not given) | ? | -1.1% | 47.8% | -5.6% | -5.4% | i
COCCNC(=O)c1cc2oc3ccccc3c2n1C | i | -3.0% | 0.4% | -7.4% | -9.9% | 23.1µM*
CC(=O)c1cccc(-c2csc3ncnc(Sc4nnnn4C)c23)c1 | i | · | 6.31µM* | · | -88.9% | i
c1ccc2c(c1)oc1c(Nc3ccc(CN4CCOCC4)cc3)ncnc12 | ? | ? | ? | ? | -38.2% | 18.4µM*
COc1cc(-c2nnc(COC(=O)C3c4ccccc4Oc4ccccc43)o2)cc(OC)c1OC | i | 0.2% | ? | 3.5% | -12.8% | i
COC(=O)C[C@H]1CC[C@H](NC(=O)c2cccc(F)c2)[C@@H](CO)O1 | i | ? | · | 12.4% | · | i
N#Cc1nc(Nc2cc(F)cc(F)c2)c2ncn(CCO)c2n1 | 14.6µM* | · | · | · | · | ?

Source: PubChem
